In PubChem BioAssay (NCATS):
Inconclusive results are not listed. The source made the active and inactive calls. Unless noted, the call rests on the fitted dose curve; in most records, active means well fitted curve in either direction with a large enough effect (not every such curve was filed as active); inconclusive means small, poorly fitted or top-dose-only effect, or another doubt; inactive means flat fitted curve, though single readings scatter.

Experiments:
[1] = molecular target: Lysosomal acid glucosylceramidase (Homo sapiens) (UniProt P04062); assay: Glucocerebrosidase-p2 (AID 348; in the data active means potency below about 10 µM; further: potency means the concentration at half of the fitted maximal effect); settings: purified GBA, blue fluorogenic substrate, 40 min
Lysosomal acid glucosylceramidase (Homo sapiens), sequence (P04062 whole entry, looked up): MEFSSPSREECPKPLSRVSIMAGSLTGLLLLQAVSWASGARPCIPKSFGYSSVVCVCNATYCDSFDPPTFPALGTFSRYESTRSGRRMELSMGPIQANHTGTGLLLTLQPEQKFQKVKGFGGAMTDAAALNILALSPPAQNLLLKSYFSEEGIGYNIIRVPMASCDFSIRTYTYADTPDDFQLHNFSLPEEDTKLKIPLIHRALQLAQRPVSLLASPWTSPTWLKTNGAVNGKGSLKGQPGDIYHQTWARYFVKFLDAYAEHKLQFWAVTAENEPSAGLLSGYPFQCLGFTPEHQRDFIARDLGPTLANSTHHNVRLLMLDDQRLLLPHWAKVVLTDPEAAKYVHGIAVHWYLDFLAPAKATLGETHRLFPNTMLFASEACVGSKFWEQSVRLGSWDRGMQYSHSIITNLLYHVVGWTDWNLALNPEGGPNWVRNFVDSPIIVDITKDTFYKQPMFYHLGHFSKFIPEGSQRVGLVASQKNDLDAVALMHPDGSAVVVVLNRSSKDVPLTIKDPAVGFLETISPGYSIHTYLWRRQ
How it was run: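 Normal human glucocerebrosidase (0.2 nM) with blue fluorogenic substrate (80 uM final) in citrate/phosphate pH 5.9 with 10mM sodium taurocholate, 0.01% tween-20; 40 min RT, NaOH/glycine stop; fluorescence Ex 365/Em 440; AC50 from a titration from 0.6 nM upwards.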

[2] = AP1 Signaling Pathway (AID 357); settings: ME-180 AP-1-bla reporter, EGF-induced, beta-lactamase ratio, 5 h; at 7.69 µM (top of the series) unless noted; further: on the % scale 0 is the no-effect control and ±100 the full control effect
How it was run: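 Modulation of EGF-driven AP-1 transcription was assessed with a beta-lactamase reporter in ME-180 cells. Compound and EC50 EGF were co-incubated 5 hours at 37 °C before 2.5-hour CCF4 loading at room temperature and dual-emission reading.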

[3] = NFAT Signaling Pathway (AID 444); settings: Jurkat NFAT-bla M1, carbachol, beta-lactamase ratio, 5 h; at 7.69 µM (top of the series) unless noted;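 further: carbachol stimulus at about its EC50 of 1 µM final; on the % scale 0 is the no-effect control and ±100 the full control effect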
How it was run: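 Jurkat cells with NFAT-driven β-lactamase reporter and co-expressed M1 receptor, stimulated with carbachol (final 1 uM, ~EC50), compound titration, 5 h at 37 °C. CCF4 loaded 1 h at RT; 460/530 nm ratio gave %activity and AC50.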

[4] = Stat Signaling Pathway (AID 446); settings: ME-180 (cervical carcinoma) SIE beta-lactamase reporter, IL-6 stimulated, 5 h; at 7.69 µM (top of the series) unless noted;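 further: ME-180 cervical cancer cells given 40 pM IL-6 alongside compound; SIE-controlled beta-lactamase reporter measured as 460/530 nm FRET emission ratio; on the % scale 0 is the no-effect control and ±100 the full control effect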
How it was run: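 FRET read-out (405 nm excitation, 460/530 nm emission) of a beta-lactamase reporter under a STAT-inducible element in ME-180 cervical carcinoma cells. Cells with compound receive 40 pM IL-6 for 5 h. Values are normalised to AC90 stimulation and AC90 JAK-inhibitor controls.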

[5] = molecular target: Glucocorticoid receptor (Homo sapiens) (UniProt P04150); assay: GR-EFC Redistribution (AID 451; calls by dose curve; further: potency means the concentration at half of the fitted maximal effect); settings: CHO-K1 GR-EFC translocation, beta-gal luminescence, 2 h
Glucocorticoid receptor (Homo sapiens), sequence (P04150 whole entry, looked up, the tested form may be a part): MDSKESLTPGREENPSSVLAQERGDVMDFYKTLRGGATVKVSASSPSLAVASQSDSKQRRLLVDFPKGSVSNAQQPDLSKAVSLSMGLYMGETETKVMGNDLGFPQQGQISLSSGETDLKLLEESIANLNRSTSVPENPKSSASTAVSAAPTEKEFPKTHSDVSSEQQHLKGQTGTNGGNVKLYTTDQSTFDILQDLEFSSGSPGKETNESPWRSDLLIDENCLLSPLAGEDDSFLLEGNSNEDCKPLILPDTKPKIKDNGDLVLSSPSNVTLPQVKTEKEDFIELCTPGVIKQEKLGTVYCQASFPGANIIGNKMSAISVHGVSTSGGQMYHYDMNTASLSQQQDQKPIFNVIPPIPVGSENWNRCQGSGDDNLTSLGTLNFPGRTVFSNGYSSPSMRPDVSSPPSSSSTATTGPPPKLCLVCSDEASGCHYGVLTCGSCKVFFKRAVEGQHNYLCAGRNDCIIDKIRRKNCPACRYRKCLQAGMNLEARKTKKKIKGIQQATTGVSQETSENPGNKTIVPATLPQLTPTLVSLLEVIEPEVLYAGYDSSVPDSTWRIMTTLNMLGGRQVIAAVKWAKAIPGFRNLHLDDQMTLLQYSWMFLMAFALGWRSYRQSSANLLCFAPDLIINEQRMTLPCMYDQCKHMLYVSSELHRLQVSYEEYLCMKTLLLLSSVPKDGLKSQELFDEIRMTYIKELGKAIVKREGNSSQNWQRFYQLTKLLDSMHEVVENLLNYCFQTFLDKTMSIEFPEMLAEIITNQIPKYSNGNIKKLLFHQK
How it was run: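 CHO-K1 cells expressing nuclear EA and GR-ED fragments of b-gal; compounds titrated up to 46 uM final, 2 h at 37 C. GR nuclear translocation read as complemented b-gal luminescence after 1 h RT detection.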

[6] = molecular target: Mitogen-activated protein kinase 10 (Mus musculus) (UniProt Q61831); assay: JNK3 AlphaScreen Assay (AID 530); settings: JNK3 lysate, c-Jun phosphorylation; series mostly up to 57.1 µM;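 further: kinase came from lysate of stimulated human HepG2 cells; signal reports phosphorylation of biotinylated GST-cJun 1-79 at Ser73 with 10 µM ATP; on the % scale 0 is the no-effect control and ±100 the full control effect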
How it was run: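 HepG2 lysate (IL-1b/TNFa pre-activated) + biotin-GST-cJun 1-79 + anti-pSer73 cJun; cpd titration, 15 min RT; ATP 10 uM start; Tris pH 7.6, MgCl2, DTT, vanadate; beads in EDTA buffer; AlphaScreen.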

[7] = molecular target: 3',5'-cyclic-AMP phosphodiesterase 4B (Homo sapiens) (UniProt Q07343); assay: qHTS Assay for Inhibitors of PDE-IV (AID 607; active means well fitted activation curve with a large enough effect in the main read-out, with a control signal flat, not every such curve was filed as active; further: % of control where 0% means no effect); settings: HEK293 ACTOne CNG channel cells, membrane potential fluorescence; series mostly up to 22.9 µM
3',5'-cyclic-AMP phosphodiesterase 4B (Homo sapiens), sequence (Q07343 whole entry, looked up): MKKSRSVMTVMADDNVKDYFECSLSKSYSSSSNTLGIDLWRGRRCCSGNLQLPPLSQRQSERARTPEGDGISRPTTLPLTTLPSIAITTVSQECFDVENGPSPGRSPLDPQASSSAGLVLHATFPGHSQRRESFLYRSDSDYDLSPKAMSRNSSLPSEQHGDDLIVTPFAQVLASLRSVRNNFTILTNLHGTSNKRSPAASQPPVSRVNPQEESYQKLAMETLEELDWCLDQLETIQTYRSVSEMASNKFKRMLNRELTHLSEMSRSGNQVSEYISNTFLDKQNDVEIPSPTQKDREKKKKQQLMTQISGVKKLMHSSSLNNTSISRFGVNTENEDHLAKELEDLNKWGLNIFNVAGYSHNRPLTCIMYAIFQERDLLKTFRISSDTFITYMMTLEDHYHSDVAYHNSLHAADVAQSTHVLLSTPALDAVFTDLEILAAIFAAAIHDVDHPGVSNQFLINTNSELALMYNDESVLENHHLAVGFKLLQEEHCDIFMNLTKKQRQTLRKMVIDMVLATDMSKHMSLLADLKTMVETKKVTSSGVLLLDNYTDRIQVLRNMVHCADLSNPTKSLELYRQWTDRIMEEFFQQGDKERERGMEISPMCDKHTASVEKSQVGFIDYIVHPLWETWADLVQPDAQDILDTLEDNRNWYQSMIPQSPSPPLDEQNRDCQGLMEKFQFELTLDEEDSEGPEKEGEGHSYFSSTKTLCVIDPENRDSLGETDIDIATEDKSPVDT
How it was run: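 Cell-based read-out of cAMP via a modified cyclic nucleotide-gated channel and membrane potential dye (535/590 nm) in HEK293 cells expressing PDE4 endogenously. Compounds tested up to 22.9 uM final; 100 uM RO 20-1724 reference.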

[8] = qHTS Assay for Lipid Storage Modulators (AID 1519; calls by dose curve); settings: Drosophila S3 cells, BODIPY lipid droplet/cell ratio, laser cytometry, cells loaded with oleic acid; for activity change, negative = inhibition: at 57.5 µM (top of the series)
How it was run: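 Cells seeded at 5,000 per well were treated with compounds over a concentration series and loaded with oleic acid (400 uM, as added). Lipid droplet fluorescence (488 nm excitation, 500-530 nm channel) was read by laser-scanning cytometry and normalized to 20 uM Triacsin C.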

[9] = Primary qHTS for small molecule stabilizers of the endoplasmic reticulum resident proteome: Secreted ER Calcium Modulated Protein (SERCaMP) assay (AID 1508630; active means well fitted curve in the direction sought with a large enough effect; an effect the other way counts as inactive or inconclusive; further: on the % scale 0 is the no-effect control and ±100 the full control effect); settings: SH-SY5Y GLuc-SERCaMP (Gaussia luciferase released on ER calcium loss) secretion, thapsigargin, luminescence; series mostly up to 38.4 µM
How it was run: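 The SH-SY5Y reporter protocol was run at 3 concentrations up to 38.3 uM (primary) or 11 concentrations (follow-up): 16 h compound, 100 nM thapsigargin for 4 h, then extracellular luciferase luminescence.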

[10] = molecular target: Cytochrome P450 3A4 (Homo sapiens) (UniProt P08684); assay: qHTS Assay for Activators of Cytochrome P450 3A4 (AID 885; active means well fitted curve in the direction sought with a large enough effect; an effect the other way counts as inactive or inconclusive; further: nearly all actives have a fitted effect of over 65% in size; further: potency means the concentration at half of the fitted maximal effect); settings: recombinant CYP3A4, Luciferin-PPXE luminescence, 60 min; series mostly up to 57.1 µM
Cytochrome P450 3A4 (Homo sapiens), sequence (P08684 whole entry, looked up): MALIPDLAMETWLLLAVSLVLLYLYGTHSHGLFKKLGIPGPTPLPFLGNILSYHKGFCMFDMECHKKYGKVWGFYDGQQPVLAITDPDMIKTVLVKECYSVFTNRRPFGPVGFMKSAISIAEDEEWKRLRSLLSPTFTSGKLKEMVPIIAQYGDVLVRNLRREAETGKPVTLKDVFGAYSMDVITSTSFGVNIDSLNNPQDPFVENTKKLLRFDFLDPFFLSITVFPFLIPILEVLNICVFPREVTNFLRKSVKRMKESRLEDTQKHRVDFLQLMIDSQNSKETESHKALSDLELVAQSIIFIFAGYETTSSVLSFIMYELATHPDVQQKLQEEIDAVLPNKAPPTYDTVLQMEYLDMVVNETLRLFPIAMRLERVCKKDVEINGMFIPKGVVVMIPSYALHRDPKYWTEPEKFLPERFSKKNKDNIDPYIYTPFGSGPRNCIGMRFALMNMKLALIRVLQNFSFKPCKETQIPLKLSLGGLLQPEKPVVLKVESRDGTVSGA
How it was run: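 Luminescent readout of luciferin formed from 25 uM Luciferin-PPXE (KM level) by 20 nM CYP3A4 in 200 mM KPO4, with 60 min NADPH-driven reaction at room temperature after 10 min compound exposure. Ketoconazole (57 uM) defined 100% inhibition.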

[11] = molecular target: Cytochrome P450 2D6 (Homo sapiens) (UniProt P10635); assay: qHTS Assay for Inhibitors and Substrates of Cytochrome P450 2D6 (AID 891; active means well fitted curve in the direction sought with a large enough effect; an effect the other way counts as inactive or inconclusive; further: potency means the concentration at half of the fitted maximal effect; nearly all actives have a fitted effect of over 60% in size); settings: recombinant CYP2D6, luciferin-ME EGE luminescence; series mostly up to 57.1 µM
Cytochrome P450 2D6 (Homo sapiens), sequence (P10635 whole entry, looked up): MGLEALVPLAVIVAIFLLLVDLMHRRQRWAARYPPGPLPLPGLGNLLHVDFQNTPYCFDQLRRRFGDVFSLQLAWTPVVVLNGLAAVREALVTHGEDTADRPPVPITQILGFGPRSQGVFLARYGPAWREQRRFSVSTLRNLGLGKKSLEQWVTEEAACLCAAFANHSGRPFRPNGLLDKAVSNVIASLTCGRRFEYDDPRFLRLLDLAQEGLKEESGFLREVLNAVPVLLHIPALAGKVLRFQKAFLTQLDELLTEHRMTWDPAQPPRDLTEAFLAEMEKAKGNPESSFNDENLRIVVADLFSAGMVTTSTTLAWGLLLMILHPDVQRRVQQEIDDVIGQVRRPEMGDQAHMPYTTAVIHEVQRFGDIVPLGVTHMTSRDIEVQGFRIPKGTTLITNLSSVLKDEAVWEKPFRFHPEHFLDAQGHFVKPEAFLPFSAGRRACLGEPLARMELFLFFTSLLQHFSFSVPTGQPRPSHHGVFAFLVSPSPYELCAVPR
How it was run: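 Luminescent read-out of luciferin formed by 5 nM human CYP2D6 demethylating 30 uM Luciferin-ME EGE (Km level) over 60 min at room temperature after NADPH regeneration addition. Data normalized to full inhibition by 1.43 uM quinidine.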

[12] = molecular target: Cytochrome P450 3A4 (Homo sapiens) (UniProt P08684); assay: qHTS Assay for Inhibitors and Substrates of Cytochrome P450 3A4 (AID 884; active means well fitted curve in the direction sought with a large enough effect; an effect the other way counts as inactive or inconclusive; further: on the % scale 0 is the no-effect control and ±100 the full control effect; nearly all actives have a fitted effect of over 50% in size); settings: recombinant CYP3A4, Luciferin-PPXE luminescence; series mostly up to 57.1 µM
How it was run: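 Luminescent readout of luciferin produced by CYP3A4 (20 nM) dealkylation of Luciferin-PPXE, 25 uM (its KM). NADPH-driven reaction ran 60 min at RT after 10 min compound preincubation; data scaled to 57 uM ketoconazole as 100% inhibition.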

[13] = measured here: cell count channel max response
[14] = measured here: lipid channel max response

Cn1cccc1C(=O)N1CCC[C@@]2(CCN(C(=O)Nc3cccc(F)c3)C2)C1
9.75%: max response [8, 13]
17.3%: max response [8, 14]
inactive: Potency [1] > 11.4 µM | activity change, negative = inhibition [2] -5.32% | activity change, negative = inhibition [3] 4.03% | activity, negative = inhibition [4] 5.29% | Potency [5] > 46 µM | Potency [6] | Potency [7] | activity change, negative = inhibition [8] 4.9% | outcome [9]

O=C(c1cnccn1)N1CCC[C@@]2(CCN(c3ccccn3)C2)C1
26.9%: max response [8, 14]
inactive: Potency [1] > 11.4 µM | activity change, negative = inhibition [2] 7.84% | activity change, negative = inhibition [3] 0.825% | activity, negative = inhibition [4] 0.945% | Potency [5] > 46 µM | Potency [6] | Potency [7] | Potency [10] | activity change, negative = inhibition [8] 3.99% | outcome [9]
24.1%: max response [8, 13]

Cn1cccc1C(=O)N1CCC2(CC1)CN(C(c1ccccc1)c1ccccc1)C2
-6.77%: max response [8, 13]
active: Potency [10] 15.8 µM | Potency [11] 3.16 µM
inactive: Potency [1] > 11.4 µM | activity change, negative = inhibition [2] 14.4% | activity change, negative = inhibition [3] -18.7% | activity, negative = inhibition [4] -4.09% | Potency [5] > 46 µM | Potency [6] | Potency [7] | activity change, negative = inhibition [8] -5.27% | outcome [9]
-9.88%: max response [8, 14]

O=C(c1csnn1)N1CCC2(CCCN(c3cccc(-c4ccccc4)c3)C2)CC1
inactive: Potency [1] > 11.4 µM | activity change, negative = inhibition [2] -12.3% | activity change, negative = inhibition [3] -13.8% | activity, negative = inhibition [4] -5.72% | Potency [5] > 46 µM | Potency [6] | Potency [7] | activity change, negative = inhibition [8] -16.4% | outcome [9]
9.62%: max response [8, 13]
-3.2%: max response [8, 14]

COc1ccc(C(=O)N2CCC3(CC2)CCN(c2ccccc2)CC3)cc1
inactive: Potency [1] > 11.4 µM | activity change, negative = inhibition [2] -11.8% | activity change, negative = inhibition [3] 1.53% | activity, negative = inhibition [4] -8.92% | Potency [5] > 46 µM | Potency [6] | Potency [7] | Potency [12] | activity change, negative = inhibition [8] 4.37% | outcome [9]
9.05%: max response [8, 13]
17.4%: max response [8, 14]

O=C(Nc1ccccc1)N1CC[C@@]2(CCCN(C(=O)c3cccc(F)c3)C2)C1
inactive: Potency [1] > 11.4 µM | activity change, negative = inhibition [2] -10.5% | activity change, negative = inhibition [3] -6.63% | activity, negative = inhibition [4] 4.89% | Potency [5] > 46 µM | Potency [6] | Potency [7] | Potency [10] | activity change, negative = inhibition [8] 5.88% | outcome [9]
27.2%: max response [8, 14]
19.2%: max response [8, 13]

Cn1cccc1C(=O)N1CCC2(CC1)CN(C(=O)Nc1cccc(C#N)c1)C2
11.3%: max response [8, 13]
inactive: Potency [1] > 11.4 µM | activity change, negative = inhibition [2] -22.3% | activity change, negative = inhibition [3] -2.19% | activity, negative = inhibition [4] -3.02% | Potency [5] > 46 µM | Potency [6] | Potency [7] | activity change, negative = inhibition [8] 4.61% | outcome [9]
18.4%: max response [8, 14]
